In the supplement of paper PMC12645437, “Orthogonal IMiD-Degron Pairs Induce Selective Protein Degradation in Cells” (ACS Chemical Biology, 2025):
Whole data set: some 8,300 sequences, median “log2 fold change of degron read counts, EGFP-low vs EGFP+ sorted cells (limma voom), compound-induced degradation” near -1.1, cut for the highest 2% near 3.2. The full list was thinned out, with the highest values kept by preference.

Target: T1, CRBN, Q96SW2
T1 chain: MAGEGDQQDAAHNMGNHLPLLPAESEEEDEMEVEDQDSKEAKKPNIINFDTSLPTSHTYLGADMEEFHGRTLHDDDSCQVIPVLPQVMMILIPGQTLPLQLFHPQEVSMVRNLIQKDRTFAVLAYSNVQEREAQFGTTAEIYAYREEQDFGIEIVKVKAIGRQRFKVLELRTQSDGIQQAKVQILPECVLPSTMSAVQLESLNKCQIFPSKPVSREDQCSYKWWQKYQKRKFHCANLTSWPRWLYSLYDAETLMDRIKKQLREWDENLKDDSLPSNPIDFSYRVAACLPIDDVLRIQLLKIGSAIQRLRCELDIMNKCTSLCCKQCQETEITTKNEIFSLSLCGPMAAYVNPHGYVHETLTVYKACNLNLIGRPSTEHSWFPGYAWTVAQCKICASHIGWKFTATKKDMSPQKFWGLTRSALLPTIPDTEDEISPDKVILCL
Test: log2 fold change of degron read counts, EGFP-low vs EGFP+ sorted cells (limma voom), compound-induced degradation; higher = more compound-induced degradation of the degron-EGFP fusion; degrons are variants of IKZF1/3 zinc finger 2; compound dose not given here
Settings: Jurkat, 18 h

[1] = compound: compound 19 (5-tert-butyl-thalidomide)
[2] = compound: compound 22 (5-morpholino-thalidomide)
[3] = compound: compound 33 (diphenyl IMiD analogue)
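Also: pooled lentiviral library of zinc finger degron-EGFP fusions in mCherry-positive Jurkat cells, FACS-sorted after compound exposure, with degron abundance counted by next-generation sequencing.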

Sequence	log2 fold change of degron read counts [1]	log2 fold change of degron read counts [2]	log2 fold change of degron read counts [3]	log2 fold change of degron read counts (compound: thalidomide)
FHCEICGARFTQKGNLLRHIKL [46F_47H_49E_50I_52G_53A_54R_55F_67L_, Q9UKT9]	2.72	2.42	0.44	0.706
FACEICGARFTQKGNLLRHIKL [46F_47A_49E_50I_52G_53A_54R_55F_67L_, Q9UKT9]	3.84	2.89	-0.685	1.16
FICEICGARFTQKGNLLRHIKL [46F_47I_49E_50I_52G_53A_54R_55F_67L_, Q9UKT9]	0.817	2.66	1.57	3.04
FRCEICGARFTQKGNLLRHIKL [46F_47R_49E_50I_52G_53A_54R_55F_67L_, Q9UKT9]	-0.586	-0.873	-0.311	0.853
FDCEICGARFTQKGNLLRHIKL [46F_47D_49E_50I_52G_53A_54R_55F_67L_, Q9UKT9]	3.3	1.74	0.651	2.27
FVCEICGARFTQKGNLLRHIKL [46F_47V_49E_50I_52G_53A_54R_55F_67L_, Q9UKT9]	1.67	2.43	1.02	3.07
FMCEICGARFTQKGNLLRHIKL [46F_47M_49E_50I_52G_53A_54R_55F_67L_, Q9UKT9]	-0.0205	-0.359	1.34	1.5
FYCEICGARFTQKGNLLRHIKL [46F_47Y_49E_50I_52G_53A_54R_55F_67L_, Q9UKT9]	3.7	3.37	2.11	1.8
FQCEICGARFTQKGNLLRHIKL [46F_47Q_49E_50I_52G_53A_54R_55F_67L_, Q9UKT9]	0.106	2.1	1.34	3.7
FQCEICGAWFTQKGNLLRHIKL [46F_47Q_49E_50I_52G_53A_54W_55F_67L_, Q9UKT9]	-1.84	-0.947	0.615	2.26
FLCEICGARFTQKGNLLRHIKL [46F_47L_49E_50I_52G_53A_54R_55F_67L_, Q9UKT9]	0.574	-1.16	-0.0449	2.33
FGCSVCGHIFTQKGNLLRHIKL [46F_47G_49S_50V_52G_53H_54I_55F_67L_, Q9UKT9]	-1.23	-2.7	-2.06	-1.9
LHCPICGFDCTQKGNLLRHIKL [46L_47H_49P_50I_52G_53F_54D_55C_67L_, Q9UKT9]	-1.62	-1.37	0.393	-0.313
FICNQCGREFTQKGNLLRHIKL [46F_47I_49N_50Q_52G_53R_54E_55F_67L_, Q9UKT9]	-2.93	-3.08	-3.08	-3.43
FQCEQCGACFTQKGNLLRHIKL [46F_47Q_49E_50Q_52G_53A_54C_55F_67L_, Q9UKT9]	-1.81	0.107	0.542	3.02
FCCPICGANFTQKGNLLRHIKL [46F_47C_49P_50I_52G_53A_54N_55F_67L_, Q9UKT9]	2.07	2.16	2.33	2.22
FMCEICGRGFTQKGNLLRHIKL [46F_47M_49E_50I_52G_53R_54G_55F_67L_, Q9UKT9]	-1.28	-1.8	-0.771	-1.76
LDCPICGFRCTQKGNLLRHIKL [46L_47D_49P_50I_52G_53F_54R_55C_67L_, Q9UKT9]	2	0.931	1.11	2.55
LQCPICGFICTQKGNLLRHIKL [46L_47Q_49P_50I_52G_53F_54I_55C_67L_, Q9UKT9]	-0.0184	2.22	2.06	3.45
LYCPICGFRCTQKGNLLRHIKL [46L_47Y_49P_50I_52G_53F_54R_55C_67L_, Q9UKT9]	3.08	3.4	1.5	1.15
LMCPICGFRCTQKGNLLRHIKL [46L_47M_49P_50I_52G_53F_54R_55C_67L_, Q9UKT9]	0.588	1.13	2.13	2
LTCPICGFICTQKGNLLRHIKL [46L_47T_49P_50I_52G_53F_54I_55C_67L_, Q9UKT9]	-0.0311	0.718	1.67	1.78
LSCPICGFICTQKGNLLRHIKL [46L_47S_49P_50I_52G_53F_54I_55C_67L_, Q9UKT9]	1.06	1.05	1.47	0.848
LTCPICGFRCTQKGNLLRHIKL [46L_47T_49P_50I_52G_53F_54R_55C_67L_, Q9UKT9]	1.45	2.61	1.91	2.92
LQCPICGFRCTQKGNLLRHIKL [46L_47Q_49P_50I_52G_53F_54R_55C_67L_, Q9UKT9]	0.322	1.54	0.782	3.35
LECPICGFRCTQKGNLLRHIKL [46L_47E_49P_50I_52G_53F_54R_55C_67L_, Q9UKT9]	1.29	0.491	2.73	3.62
LLCPICGFRCTQKGNLLRHIKL [46L_47L_49P_50I_52G_53F_54R_55C_67L_, Q9UKT9]	0.662	-0.346	0.856	2.44
LRCPICGFRCTQKGNLLRHIKL [46L_47R_49P_50I_52G_53F_54R_55C_67L_, Q9UKT9]	-0.000253	-0.254	0.655	1.06
LVCPICGFRCTQKGNLLRHIKL [46L_47V_49P_50I_52G_53F_54R_55C_67L_, Q9UKT9]	1.86	3.01	1.42	3.2
